Results published in PubChem BioAssay AID720511 (Broad Institute, 2013).
Hit rate of the full screen: of about 350,000 compounds, about 1,300 (0.37%) were called active.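 Rule for the calls: active = mean added fluorescence quench of at least 8% versus neutral control, with both replicates also reaching 8%; inconclusive = only one of the mean or replicate conditions met; inactive = mean below 8% and not both replicates reaching 8%.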 Only a selection was taken, and actives are over-represented in it overall.

Assay: F508del CFTR correction, initial screen, CFBE line, single point (AID 720511);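 note: cells transiently co-express mutant CFTR-F508del with the halide-sensitive YFP; corrector assay measuring rescue of mutant channel to the surface after 24 h compound exposure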
Settings: CFBE cells, YFP halide quenching, at 7.58 µM, hits give high values

Q: Which activity (quench increase) does the source give for `C[C@]12CCC3C(CC[C@H]4C[C@@H](O)CC[C@]34C)C1C[C@@H](O)[C@H]2O` (stereo not given in full) here?
A: The activity (quench increase) was 1.25% (inactive).

Q: Which activity (quench increase) does the source give for `C[C@]12CCC3C(CC[C@H]4[C@H](O)[C@H](O)CC[C@]34C)C1CC[C@@H]2O` (stereo not given in full) here?
A: Its activity (quench increase) is 0.916% (inactive).

Q: For `C[C@]12CCC3C(CC[C@H]4[C@H](O)[C@H](O)CC[C@]34C)C1CCC2=O` (stereo not given in full), which activity (quench increase) is on record?
A: Its activity (quench increase) is 11.1% (active).

Q: With `COC(=O)C1=C(c2ccc(OCc3ccccc3)cc2)C[C@@H]2CC[C@H]1N2C(=O)NCc1ccc(Cl)cc1` as the molecule, how does the activity (quench increase) read?
A: The activity (quench increase) was 4.11% (inactive).

Q: For `C/C=C/c1ccc(C2[C@@H]3CN(Cc4cncnc4)C[C@H]2N3)cc1` (stereo not given in full), which activity (quench increase) is on record?
A: Its activity (quench increase) is 2.42% [% fluorescence drop versus neutral controls, stimulated with forskolin plus potentiator P3] (inactive).
